Screening results: PubChem BioAssay, National Center for Advancing Translational Sciences (NCATS)
HT1080 IDH1KD tx: qHTS for induction of synthetic lethality in tumor cells producing 2HG: qHTS for the HT-1080-IDH1KD cell line; HT-1080 IDH1 knockdown viability, ATP luminescence, 48 h; Potency, µM (series often up to 46.1 µM), hits mostly cytotoxic; hit rate 2% among 360,000; AID 686971, 2013
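Cytotoxicity counter-line: IDH1KD HT-1080, 48 h, CellTiter-Glo. Curves classed by r2, magnitude and activity.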
ALOX12 inh: Primary qHTS assay for inhibitors of human arachidonate 12S-lipoxygenase (ALOX12): Round 2 | purified 12hLO, xylenol orange hydroperoxide absorbance | hit rate 1.1% among 580,000 | AID 1671190, 2021 | Polyunsaturated fatty acid lipoxygenase ALOX12 (Homo sapiens), P18054 | Potency, µM (titrated, usually from 108 µM), actives largely listed as inhibitors
Target sequence (P18054 whole entry, looked up): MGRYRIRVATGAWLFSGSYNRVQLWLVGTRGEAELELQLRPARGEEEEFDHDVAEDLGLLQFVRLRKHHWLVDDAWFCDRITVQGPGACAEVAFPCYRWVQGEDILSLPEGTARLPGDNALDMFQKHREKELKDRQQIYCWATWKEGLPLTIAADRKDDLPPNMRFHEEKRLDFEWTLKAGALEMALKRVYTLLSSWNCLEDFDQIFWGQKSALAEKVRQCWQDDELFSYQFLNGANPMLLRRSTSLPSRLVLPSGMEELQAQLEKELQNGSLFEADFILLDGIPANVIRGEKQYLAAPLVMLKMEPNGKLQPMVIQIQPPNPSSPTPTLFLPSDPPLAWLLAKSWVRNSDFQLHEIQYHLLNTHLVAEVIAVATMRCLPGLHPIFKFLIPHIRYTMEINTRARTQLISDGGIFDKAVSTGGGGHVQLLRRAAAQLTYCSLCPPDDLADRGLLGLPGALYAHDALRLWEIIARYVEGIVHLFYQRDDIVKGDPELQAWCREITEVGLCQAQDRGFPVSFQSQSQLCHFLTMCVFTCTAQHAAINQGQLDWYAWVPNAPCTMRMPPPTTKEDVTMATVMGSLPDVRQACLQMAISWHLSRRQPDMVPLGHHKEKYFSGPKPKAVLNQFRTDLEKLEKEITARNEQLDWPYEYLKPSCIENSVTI
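Hydroperoxide product was detected by ferrous iron/xylenol orange as the 573 to 405 nm absorbance ratio. Arachidonic acid at 40 uM (final) was turned over for 30 min at room temperature by 150 nM human 12hLO, pH 7.0 Hepes buffer, after 15 min compound preincubation.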
DT40 TDP1 no CPT: qHTS for Inhibitors of human tyrosyl-DNA phosphodiesterase 1 (TDP1): qHTS in cells in absence of CPT; DT40 Tdp1-/- hTDP1 cells, no CPT, ATP luminescence, 48 h; hit rate 15% among 420,000; Potency, µM (doses to about 46.2 µM), hits mostly inhibitors; AID 686978, 2013; note: nearly all actives have a fitted effect of over 55% in size
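No-CPT arm: Tdp1-/-;hTDP1 DT40 cells (400/well) plus compounds, incubated ≥48 hr at 37 °C. Readout CellTiter-Glo luminescence.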
HT1080-NT tox: qHTS for induction of synthetic lethality in tumor cells producing 2HG: qHTS for the HT-1080-NT fibrosarcoma cell line; HT-1080-NT fibrosarcoma viability, CellTiter-Glo ATP luminescence, 48 h; Potency, µM (series often up to 46.1 µM), hits mostly cytotoxic; hit rate 1.6% among 360,000;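 note: NT is the 2HG producing partner of a matched IDH1 knockdown line; nearly all actives have a fitted effect of over 55% in size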
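Luminescent CellTiter-Glo readout after 48 hours of compound exposure at 37 degrees C defined viability of HT-1080-NT cells. Activity was normalized to DMSO wells and cell-free media wells; concentration-response curves were fitted and assigned curve classes.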
TDP1 cell CPT: qHTS for Inhibitors of human tyrosyl-DNA phosphodiesterase 1 (TDP1): qHTS in cells in presence of CPT; AID 686979, 2013; hit rate 12% among 420,000; chicken DT40 Tdp1-/-;hTDP1 cells + 20 nM CPT, ATP luminescence, 48 h; Potency, µM (series often up to 46.2 µM), most hits filed as inhibitors; note: nearly all actives have a fitted effect of over 55% in size
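Chicken DT40 Tdp1-/- cells complemented with human TDP1, 400 cells/well, exposed to compounds plus 20 nM camptothecin for at least 48 h at 37 C; viability read as ATP content by CellTiter-Glo luminescence.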
IL-1B inflam inh: qHTS for Inhibitors of Inflammasome Signaling: IL-1-beta AlphaLISA Primary Screen; activity change, % at 57.5 µM; hit rate 4.7% among 360,000; THP-1 LPS/ATP IL-1B secretion, AlphaLISA, 16 h; hits give low values; in the data active = activity change below about -50%; inconclusive = mostly about -30% to -49%
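THP-1 cells pretreated 1 hr with compounds (up to 57.5 uM final), then stimulated with LPS (250 ng/mL final) plus ATP (1.25 mM final); secreted IL-1B measured by AlphaLISA after 16 hr, decreased signal indicating inhibition.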
A number is an active result; – = inactive; ? = inconclusive; · = no result given; [ ] = dose if it differs, or a comment. The entries come from a sample that favours hits as a whole. Unless noted, calls come from the whole dose curve; as a rule, active = well fitted curve in the direction sought with a large enough effect; inconclusive = small, poorly fitted or top-dose-only effect, or another doubt; inactive = no such curve, though single readings can be large; an effect the other way counts as inactive or inconclusive.

SMILES | HT1080 IDH1KD tx | ALOX12 inh | DT40 TDP1 no CPT | HT1080-NT tox | TDP1 cell CPT | IL-1B inflam inh
O=C(C1=C[C@@H](c2ccccc2)C[C@@H](OCc2ccc(CO)cc2)O1)N1CCCCCCC1 | – | – | ? | – | ? | –
O=C(CSc1ccc2ccccc2c1Br)Nc1cccc(S(=O)(=O)NC2=NCCCCC2)c1 | 16µM | – | ? | 18µM | – | –
CCCCOc1ccccc1-c1ccccc1CN1[C@@H](C(C)C)COCCS1(=O)=O | ? | ? | 18µM | ? | 16µM | –
Cc1ccncc1C(=O)N1CCC(c2noc(-c3cnccn3)n2)C1 (stereo unspecified) | · | – | · | · | · | ·
O=C(Nc1nc2ccccc2[nH]1)C1CCC1 | ? | – | 23µM | ? | ? | –
N#Cc1nc(-c2ccc(S(=O)(=O)N3CCCCC3)cc2)oc1NCCN1CCOCC1 | · | – | · | · | · | ·
COc1ccc(NC(=O)COC(=O)c2cc(OC)c(OC)cc2NC(=O)c2ccco2)cc1OC | ? | – | 20.6µM | ? | ? | –
COc1cc2nc(N(C)C)nc(NC3CCN(C)CC3)c2cc1OC | ? | · | 4µM | ? | 4.5µM | ·
Cn1c(=O)n(C)c2cc(N3CCOCC3)c(NS(=O)(=O)c3ccc(Cl)cc3)cc21 | · | – | 13µM | · | ? | ·
COc1ccccc1-c1noc(-c2nnn3c2COC(c2ccc(Cl)cc2)C3)n1 (stereo unspecified) | · | – | · | · | · | ·
CN(Cc1ccccc1)C(=O)c1cccc(NC(=O)Cc2ccc(NC(=O)C3CCN(C(=O)C4CCC4)CC3)cc2)c1 | – | – | 23.1µM | – | ? | –
CCCc1c(C)c2cccc(C)c2[nH]c1=O | – | – | ? | – | ? | –
Cc1nc(C)c(C(=O)N2CCn3c(nnc3[C@@H]3C[C@@H](O)CN3Cc3ccccc3)C2)s1 | · | – | · | · | · | ·
COc1ccc(C)cc1NC(=O)CSc1ccc(-c2ccccn2)nn1 | ? | – | 21µM | – | ? | –
O=C(c1ccccc1F)N1c2ncnn2C2(CCCCC2)[C@@H]2CCCC[C@@H]21 | · | – | ? | · | ? | ·
CCCCNC(=O)c1nc(-c2cccnc2)oc1-c1ccc(OC(F)(F)F)cc1 | – | – | – | – | – | –
COc1ccc(-c2cn3c(n2)sc2cc(C(=O)NCCc4ccc(OC)cc4OC)ccc23)cc1 | · | – | 9.2µM | · | 7.31µM | ·
COc1ccc(CN2C(=O)[C@@H]3C[C@@H](CN3C(=O)c3ccc(Cl)cc3)Oc3ccccc32)cc1 | · | – | · | · | · | ·
Cn1c(=O)[nH]c(=O)c2c1nc(N(CCO)Cc1ccccc1)n2CCCc1ccccc1 | – | – | ? | – | 25.9µM | –
COc1ccc2c(c1)OC[C@H]1[C@@H]2N2C(=O)[C@@H](C)NC(=O)[C@@]2(C)[C@H]1c1ccccc1 | – | ? | – | – | – | –
CC(=O)Nc1cc(-c2ccccc2Cl)cn2c(-c3ccc(S(C)(=O)=O)cc3)cnc12 | – | – | ? | ? | ? | -50
Nc1ccc(Cc2ccc(N)c(O)c2)cc1O | – | ? | ? | – | 23µM | –
CCOC(=O)c1ccc(NC(=S)N(CCCN2CCCCCC2)Cc2ccco2)cc1 | ? | – | ? | ? | ? | -66
COc1ccc(NC(=O)N2C[C@@H]3C[C@H](C2)c2ccc(NS(=O)(=O)c4ccc(OC)cc4)c(=O)n2C3)cc1 | · | – | · | · | · | ·
COc1cccc(CNC(=O)Cc2c(C)c3ccc(OC)c(OC)c3oc2=O)c1 | · | – | · | · | · | ·
SMILES | HT1080 IDH1KD tx | ALOX12 inh | DT40 TDP1 no CPT | HT1080-NT tox | TDP1 cell CPT | IL-1B inflam inh
O=C(C1CCOCC1)N1CCCC1c1nc(C2CCOCC2)no1 (stereo unspecified) | · | – | · | · | · | ·
CCn1cnc2cc(NC(=O)c3cccs3)ccc21 | – | – | – | – | – | –
CCOC(=O)CN1C(=O)c2cccnc2Oc2ccccc21 | · | – | – | · | – | ·
CCOC(=O)c1c(C)n(C)c2ccc(O)c(CN3CCN(C)CC3)c12 | – | – | – | – | – | –
CCOC(=O)c1c(NC(=O)CSc2cn(CCNC(=O)c3ccccc3OC)c3ccccc23)sc2c1CCCC2 | · | – | 23µM | · | ? | ·
O=C(c1ccc(C(F)(F)F)cc1)N1CCC(N2CCOC2=O)CC1 | · | –[6.33 µM] | · | · | · | ·
Cc1cc(C)cc(NC(=O)C(Sc2ncnc3ccccc23)c2ccccc2)c1 (stereo unspecified) | – | – | ? | – | ? | -58
Cc1cccc2nc(Cn3c(=O)n(-c4ccccc4)c(=O)c4c5c(sc43)CCC5)cc(=O)n12 | · | – | ? | · | ? | ·
Cc1c(C(=O)Nc2ccc(Br)cc2)cnn1C | – | – | – | – | – | –
O=C1CCCCC(Cc2ccccc2)(C(=O)NCCc2ccccc2)N1 (stereo unspecified) | · | – | · | · | · | ·
COc1ccc(CC2C(=O)Nc3ccc(Br)cc32)c(OC)c1 (stereo unspecified) | · | – | · | · | · | ·
O=C(Nc1ccc(Br)cc1)C1CCCN(C2=NS(=O)(=O)c3ccccc32)C1 (stereo unspecified) | – | ? | – | –[9.24 µM] | ? | –
O=C1NC[C@@H](CCCCN2C[C@H](Cc3ccccc3)N(CC3CCCCC3)C(=O)C2=O)N(CC2CCCCC2)C1=O | ? | – | – | ? | – | –
Clc1ccc2c(ccc[n+]2CCC2CCCCC2)c1 | · | · | 8.91µM | · | 10µM | ·
CC[N+](CC)(CC)CCOc1cccc(OCC[N+](CC)(CC)CC)c1OCC[N+](CC)(CC)CC | – | ? | – | – | – | –
Cc1ccc(C(=S)NCS(=O)(=O)c2ccc(C)cc2)cc1 | ? | ? | 13µM | ? | 13µM | –
O=C([C@@H]1C[C@H](Oc2ccccc2)CN1S(=O)(=O)c1cccc(F)c1)N1CCOCC1 | · | – | · | · | · | ·
Cc1cc(C)nc(N2CCC(CNC(=O)CCc3ccccc3)CC2)n1 | – | – | 20.6µM | – | ? | –
CCc1nc(SCC(=O)N2CCC(C)CC2)c2c(=O)n(C)c(=O)n(C)c2n1 | – | – | 25.9µM | – | ? | –
O=C(c1ccn[nH]1)N1CCCC(Cn2c(C3CC3)nc3cccnc32)C1 (stereo unspecified) | · | – | · | · | · | ·
